Data as given in the supplement of paper PMC10515830.
Structures can show the parent of a compound that is named as a salt.

Experiments:
Conditions in all cases: 10 µM; exposure time 6 h
[1] = system: Danio rerio larvae (5 dpf); assay: difference in excitability vs DMSO (percentage points); higher = more excitable than DMSO
How it was run: (§1)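 Wild-type zebrafish larvae at 5 dpf were kept in 96-well plates and exposed for 6 h to 100 µL egg water holding library compound at a final concentration of 10 µM. From 3 h into exposure, the plates were held at 28.5 ℃ and photographed every 6 s through a 3-h programme of moving lines and 100 ms, 400Hz tones. Each behaviour was scored by Z-LaP Tracker, a DeepLabCut model, and averaged over 48 larvae per compound. Every value gives the compound mean minus the vehicle control mean, in percentage points.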

[2] = system: Danio rerio larvae (5 dpf); assay: difference in startle response vs DMSO (percentage points); higher = stronger startle than DMSO
How it was run: as §1

[3] = system: Danio rerio larvae (5 dpf); assay: difference in activity during first hour vs DMSO (percentage points); higher = more activity than DMSO
How it was run: as §1

[4] = system: Danio rerio larvae (5 dpf); assay: difference in habituation to acoustic stimuli vs DMSO (percentage points); higher = more habituation than DMSO
How it was run: as §1

[5] = system: Danio rerio larvae (5 dpf); assay: difference in combined optomotor response to red, green and blue moving lines vs DMSO (percentage points); higher = stronger optomotor response than DMSO
How it was run: as §1

Structure (SMILES) | difference in excitability [1] | difference in startle response [2] | difference in activity during first hour [3] | difference in habituation to acoustic stimuli [4] | difference [5]
N=C(N)N/N=C/c1c(Cl)cccc1Cl [Guanabenz (hydrochloride)] | 1.72 | 17.3 | -12.1 | 5.15 | 8.58
CC[C@@H]1/C=C(\C)C[C@H](C)C[C@H](OC)[C@H]2O[C@@](O)(C(=O)C(=O)N3CCCC[C@H]3C(=O)O[C@H](/C(C)=C/[C@@H]3CC[C@H](Cl)[C@H](OC)C3)[C@H](C)[C@@H](O)CC1=O)[C@H](C)C[C@@H]2OC [Pimecrolimus] | 12 | -9.07 | 23 | -1.18 | -12.6
CCCCC[C@H](O)CC[C@@H]1[C@H]2Cc3cccc(OCC(=O)O)c3C[C@H]2C[C@H]1O [Treprostinil] | -4.04 | -1.85 | 4.94 | -2.5 | -6.11
CC(=O)N(CC(O)CO)c1c(I)c(C(=O)NCC(O)CO)c(I)c(C(=O)NCC(O)CO)c1I (stereo not given) [Iohexol] | 1.55 | 0.754 | 5.28 | -1.14 | -0.849
CN1C(CCl)Nc2cc(Cl)c(S(N)(=O)=O)cc2S1(=O)=O (stereo not given) [Methyclothiazide] | 5.58 | 4.44 | -0.184 | 2 | -1.76
CC[C@@H]1C(=O)OC[C@@H]1Cc1cncn1C [(+)-Pilocarpine (hydrochloride)] | 9.24 | -3.79 | -22.2 | 5.07 | -5.32
CCC(C)(C)C(=O)O[C@H]1C[C@@H](C)C=C2C=C[C@H](C)[C@H](CC[C@@H]3C[C@@H](O)CC(=O)O3)[C@H]21 [Simvastatin] | 6.26 | -2.42 | 9.76 | 1.77 | 2.53
O=C1c2c(O)ccc(O)c2C(=O)c2c(NCCNCCO)ccc(NCCNCCO)c21 [Mitoxantrone (hydrochloride)] | 8.92 | -11.2 | -16.2 | -16 | -15.4
O=C(O)C1(C(=O)O)CCC1.[NH2-].[NH2-].[Pt+2] [Carboplatin] | -3.06 | -1.15 | -11.9 | 0.48 | -2.73
NCCc1ccc(O)c(O)c1 [Dopamine (hydrochloride)] | 4.19 | -3.68 | 12.6 | 4.17 | 2.15
Clc1ccc2c(c1)C(N1CCNCC1)=Nc1ccccc1O2 [Amoxapine] | 6.07 | -0.987 | 35.7 | -1.72 | 12.4
Nc1ccc(S(=O)(=O)c2ccc(N)cc2)cc1 [Dapsone] | 4.16 | 3.11 | 2.88 | 2.23 | 1.86
CC(C)(O)c1ccccc1CC[C@@H](SCC1(CC(=O)O)CC1)c1cccc(/C=C/c2ccc3ccc(Cl)cc3n2)c1 [Montelukast (sodium salt)] | 10.4 | 2.54 | -3.93 | 1.58 | 3.42
C[C@@H]1CCO[C@H]2Cn3cc(C(=O)NCc4ccc(F)cc4F)c(=O)c(O)c3C(=O)N12 [Dolutegravir] | 9.08 | 3.83 | 7.43 | 1.07 | 7.64
CC(C)(S)[C@@H](N)C(=O)O [Penicillamine] | 1.99 | 3.43 | -11.2 | 6.31 | 4.5
COC(=O)N[C@H](C(=O)N[C@@H](Cc1ccccc1)[C@@H](O)CN(Cc1ccc(-c2ccccn2)cc1)NC(=O)[C@@H](NC(=O)OC)C(C)(C)C)C(C)(C)C [Atazanavir] | -0.672 | -1.55 | -1.56 | -0.953 | 2.7
CCCCN1C[C@H](O)[C@@H](O)[C@H](O)[C@H]1CO [N-Butyldeoxynojirimycin (hydrochloride)] | -7.96 | 4.45 | 16.1 | 5.5 | 4.55
Cc1nc2n(c(=O)c1CCN1CCC(c3noc4cc(F)ccc34)CC1)CCCC2O (stereo not given) [Paliperidone] | 15.4 | 0.117 | 18.6 | 0.732 | 5.58
CC1(C)S[C@@H]2[C@H](NC(=O)[C@H](N)c3ccc(O)cc3)C(=O)N2[C@H]1C(=O)O [Amoxicillin (hydrate)] | 2.37 | 8.42 | 13.1 | 5.1 | 8.79
Clc1ccc(CO/N=C(\Cn2ccnc2)c2ccc(Cl)cc2Cl)c(Cl)c1 [Oxiconazole (nitrate)] | 5.37 | -6.72 | -22.9 | -11 | -17.3
CCC1=C(C)CN(C(=O)NCCc2ccc(S(=O)(=O)NC(=O)N[C@H]3CC[C@H](C)CC3)cc2)C1=O [Glimepiride] | -3.07 | 2.59 | 2.62 | 3.43 | -2.24
CN(C/C=C/C#CC(C)(C)C)Cc1cccc2ccccc12 [Terbinafine (hydrochloride)] | 7.35 | 0.627 | 1.02 | -1.41 | -4.42
COc1cc(C(=O)NCc2ccc(OCCN(C)C)cc2)cc(OC)c1OC [Trimethobenzamide (hydrochloride)] | -3.22 | 1.06 | -0.789 | 2.91 | -5.61
CC[C@H]1OC(=O)[C@H](C)[C@@H](O[C@H]2C[C@@](C)(OC)[C@@H](O)[C@H](C)O2)[C@H](C)[C@@H](O[C@@H]2O[C@H](C)C[C@H](N(C)C)[C@H]2O)[C@](C)(OC)C[C@@H](C)C(=O)[C@H](C)[C@@H](O)[C@]1(C)O [Clarithromycin] | 7.19 | 1.97 | 11.7 | -1.55 | 6.95
